The other results are listed elsewhere or left out. No count for the full screen is at hand.

We go through 49 sequences from the supplement of paper PMC3545927.

This test has as its target furin, P09958. As to the kind of experiment: furin cleavage Z-score vs untreated control; higher = more cleavage, active = 3.5 or more, inactive = 1 or less, 8 variable residues between constant flanks. Summed up: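 The cleavage Z-score is the log read count relative to furin-free reactions, lowess-adjusted and scaled by median absolute deviation. Counts came from sequencing DNA released from bead-bound 8-mer peptide–cDNA fusions after digestion with purified furin for 7.5, 15 or 30 min.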
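Also: purified furin at 1:10 enzyme:substrate in 50 mM HEPES pH 7.5.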

Sequence of furin, P09958 (P09958 whole entry, the tested form may be a part): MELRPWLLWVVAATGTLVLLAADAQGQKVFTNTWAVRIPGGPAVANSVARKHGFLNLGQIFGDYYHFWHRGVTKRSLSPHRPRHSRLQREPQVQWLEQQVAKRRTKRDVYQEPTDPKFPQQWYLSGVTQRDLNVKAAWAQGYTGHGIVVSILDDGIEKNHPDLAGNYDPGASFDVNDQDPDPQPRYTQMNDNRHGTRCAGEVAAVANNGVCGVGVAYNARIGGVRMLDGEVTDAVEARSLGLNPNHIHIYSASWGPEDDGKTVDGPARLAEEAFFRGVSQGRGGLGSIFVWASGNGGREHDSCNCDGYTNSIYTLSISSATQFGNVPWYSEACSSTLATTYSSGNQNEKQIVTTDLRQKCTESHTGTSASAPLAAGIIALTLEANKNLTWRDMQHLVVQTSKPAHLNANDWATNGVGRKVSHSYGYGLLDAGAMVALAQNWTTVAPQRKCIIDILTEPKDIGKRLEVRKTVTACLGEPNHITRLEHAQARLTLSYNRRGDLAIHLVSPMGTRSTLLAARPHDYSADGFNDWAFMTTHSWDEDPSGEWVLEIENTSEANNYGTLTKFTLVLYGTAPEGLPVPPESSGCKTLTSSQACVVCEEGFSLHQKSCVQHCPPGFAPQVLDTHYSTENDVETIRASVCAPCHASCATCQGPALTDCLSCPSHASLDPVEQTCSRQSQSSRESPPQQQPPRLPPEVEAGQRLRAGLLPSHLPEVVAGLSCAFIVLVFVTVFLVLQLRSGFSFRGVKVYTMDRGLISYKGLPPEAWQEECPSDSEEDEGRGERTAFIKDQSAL

B1: HC2426 (peptide)
chain: CAMREVPCHRAGNASASA
As for B1, the “furin cleavage Z-score” value is, setting by setting: (7.5 min) -1.33 (inactive); (15 min) -0.795 (inactive); (30 min) -0.936 (inactive).

B2: FS-217 (peptide)
chain: CAARARNKREAGNASASA
For the sequence B2, the “furin cleavage Z-score” value runs as follows: (7.5 min) 9.23 (active); (15 min) 10.8 (active); (30 min) 7.52 (active).

B3: FS-279 (peptide)
chain: CANQRRNKREAGNASASA
In the case of B3, the “furin cleavage Z-score” value is 13.2 (active) (7.5 min), 11.8 (active) (15 min) and 8.6 (active) (30 min).

B4: HC1567 (peptide)
chain: CAARAAWETAAGNASASA
On to B4, for which the “furin cleavage Z-score” value is 1.07 (7.5 min), 0.154 (inactive) (15 min) and -0.51 (inactive) (30 min).

B5: HC958 (peptide)
chain: CAARAQAPPPAGNASASA
Take B5: the “furin cleavage Z-score” value was -1.14 (inactive) (7.5 min), -1.1 (inactive) (15 min) and -1.17 (inactive) (30 min).

B6: FS-2265 (peptide)
chain: CARKKKHRKNAGNASASA
B6: the “furin cleavage Z-score” value is 0.00727 (inactive) (7.5 min), -0.00103 (inactive) (15 min) and -1.45 (inactive) (30 min).

B7: FS-1512 (peptide)
chain: CAARARHRKNAGNASASA
Consider B7, for which the “furin cleavage Z-score” value reads like this: (7.5 min) 3.46; (15 min) 4.75 (active); (30 min) 6.6 (active).

B8: HC205 (peptide)
chain: CAEGCGWAGWAGNASASA
Turning to B8, the “furin cleavage Z-score” value is, setting by setting: (7.5 min) -0.871 (inactive); (15 min) 1.45; (30 min) -1.04 (inactive).

B9: HC1485 (peptide)
chain: CATESDIRTEAGNASASA
As to B9, the “furin cleavage Z-score” value was -0.326 (inactive) (7.5 min), -0.524 (inactive) (15 min) and -0.55 (inactive) (30 min).

B10: HC2093 (peptide)
chain: CAVVCCSMSRAGNASASA
Regarding B10, the “furin cleavage Z-score” value by setting is: (7.5 min) 0.591 (inactive); (15 min) 1.03; (30 min) 0.426 (inactive).

B11: FS-2845 (peptide)
chain: CARWKRTQSQAGNASASA
On to B11, for which the “furin cleavage Z-score” value was -0.543 (inactive) (7.5 min), 1.6 (15 min) and 1.76 (30 min).

B12: FS-2623 (peptide)
chain: CARWKRTQRHAGNASASA
B12: the “furin cleavage Z-score” value (7.5 min) was 8.7 (active), the “furin cleavage Z-score” value (15 min) was 11.5 (active) and the “furin cleavage Z-score” value (30 min) was 8.86 (active).

B13: FS-142 (peptide)
chain: CARWKRYQRSAGNASASA
Consider B13, for which the “furin cleavage Z-score” value runs as follows: (7.5 min) 9.87 (active); (15 min) 10.7 (active); (30 min) 9.68 (active).

B14: FS-2844 (peptide)
chain: CARWGRYEGGAGNASASA
As to B14, the “furin cleavage Z-score” value (7.5 min) is -0.438 (inactive), the “furin cleavage Z-score” value (15 min) is -2.78 (inactive) and the “furin cleavage Z-score” value (30 min) is -1.36 (inactive).

B15: FS-1077 (peptide)
chain: CARWKRYRRWAGNASASA
Regarding B15, the “furin cleavage Z-score” value was 10.1 (active) (7.5 min), 12.1 (active) (15 min) and 10.9 (active) (30 min).

B16: FS-2471 (peptide)
chain: CARWKRQNFHAGNASASA
Consider B16, for which the “furin cleavage Z-score” value runs as follows: (7.5 min) 1.47; (15 min) 0.449 (inactive); (30 min) 3.01.

B17: HC832 (peptide)
chain: CALVVLATATAGNASASA
For the sequence B17, the “furin cleavage Z-score” value by setting is: (7.5 min) 1.79; (15 min) 1.59; (30 min) 0.476 (inactive).

B18: HC1673 (peptide)
chain: CAREECSQHLAGNASASA
For B18, the “furin cleavage Z-score” value is, setting by setting: (7.5 min) 1.67; (15 min) 1.9; (30 min) 0.967 (inactive).

B19: FS-1502 (peptide)
chain: CAWARRHKREAGNASASA
In the case of B19, the “furin cleavage Z-score” value runs as follows: (7.5 min) 10.7 (active); (15 min) 9.83 (active); (30 min) 7.82 (active).

B20: FS-905 (peptide)
chain: CAEERREKREAGNASASA
Turning to B20, the “furin cleavage Z-score” value (7.5 min) is 4.27 (active), the “furin cleavage Z-score” value (15 min) is 4.96 (active) and the “furin cleavage Z-score” value (30 min) is 6.98 (active).

B21: FS-179 (peptide)
chain: CANDIREKREAGNASASA
In the case of B21, the “furin cleavage Z-score” value (7.5 min) is 3.92 (active), the “furin cleavage Z-score” value (15 min) was 4.37 (active) and the “furin cleavage Z-score” value (30 min) is 4.65 (active).

B22: FS-694 (peptide)
chain: CANKARLKKIAGNASASA
Turning to B22, the “furin cleavage Z-score” value reads like this: (7.5 min) -0.0765 (inactive); (15 min) -1.98 (inactive); (30 min) -2.55 (inactive).

B23: HC2514 (peptide)
chain: CASTKCSAHLAGNASASA
B23: the “furin cleavage Z-score” value was -0.0801 (inactive) (7.5 min), 1.2 (15 min) and 0.075 (inactive) (30 min).

B24: HC1958 (peptide)
chain: CATCTTPCSGAGNASASA
In the case of B24, the “furin cleavage Z-score” value is -0.852 (inactive) (7.5 min), 0.00782 (inactive) (15 min) and -0.733 (inactive) (30 min).

B25: FS-1660 (peptide)
chain: CATVSRTGRQAGNASASA
As to B25, the “furin cleavage Z-score” value is, setting by setting: (7.5 min) 0.744 (inactive); (15 min) 2.19; (30 min) 3.07.

B26: FS-3047 (peptide)
chain: CARRGRFLNQAGNASASA
As to B26, the “furin cleavage Z-score” value (7.5 min) is -0.612 (inactive), the “furin cleavage Z-score” value (15 min) was -0.298 (inactive) and the “furin cleavage Z-score” value (30 min) amounted to 1.14.

B27: FS-596 (peptide)
chain: CAHNNRVGRQAGNASASA
Turning to B27, the “furin cleavage Z-score” value by setting is: (7.5 min) 3.21; (15 min) 3.29; (30 min) 4.86 (active).

B28: FS-405 (peptide)
chain: CACRFRFGRQAGNASASA
As for B28, the “furin cleavage Z-score” value (7.5 min) was found to be 2.68, the “furin cleavage Z-score” value (15 min) is 3.98 (active) and the “furin cleavage Z-score” value (30 min) came to 2.63.

B29: HC507 (peptide)
chain: CAHQNIVDVQAGNASASA
Take B29: the “furin cleavage Z-score” value (7.5 min) is -1.69 (inactive), the “furin cleavage Z-score” value (15 min) was -1.38 (inactive) and the “furin cleavage Z-score” value (30 min) was 0.384 (inactive).

B30: FS-392 (peptide)
chain: CAYNNRPWRPAGNASASA
On to B30, for which the “furin cleavage Z-score” value reads like this: (7.5 min) -1.33 (inactive); (15 min) -0.755 (inactive); (30 min) -0.205 (inactive).

B31: HC1341 (peptide)
chain: CATGDNTTTSAGNASASA
On to B31, for which the “furin cleavage Z-score” value (7.5 min) is 0.632 (inactive), the “furin cleavage Z-score” value (15 min) is 0.808 (inactive) and the “furin cleavage Z-score” value (30 min) was -0.0812 (inactive).

B32: HC2346 (peptide)
chain: CAEVMCHRPSAGNASASA
With B32, the “furin cleavage Z-score” value was -0.818 (inactive) (7.5 min), -0.184 (inactive) (15 min) and 0.158 (inactive) (30 min).

B33: HC1820 (peptide)
chain: CADCMEECSQAGNASASA
B33: the “furin cleavage Z-score” value is -0.19 (inactive) (7.5 min), 0.0434 (inactive) (15 min) and -0.219 (inactive) (30 min).

B34: HC1495 (peptide)
chain: CAARVAIKSLAGNASASA
With B34, the “furin cleavage Z-score” value by setting is: (7.5 min) -0.648 (inactive); (15 min) -1.12 (inactive); (30 min) -0.674 (inactive).

B35: HC753 (peptide)
chain: CACTRGVAKAAGNASASA
Turning to B35, the “furin cleavage Z-score” value (7.5 min) was -1.87 (inactive), the “furin cleavage Z-score” value (15 min) was -0.584 (inactive) and the “furin cleavage Z-score” value (30 min) is -0.853 (inactive).

B36: HC63 (peptide)
chain: CATTPCVGSWAGNASASA
With B36, the “furin cleavage Z-score” value reads like this: (7.5 min) 1.12; (15 min) 0.786 (inactive); (30 min) 1.12.

B37: HC864 (peptide)
chain: CALVALGINAAGNASASA
Take B37: the “furin cleavage Z-score” value by setting is: (7.5 min) 1.29; (15 min) -0.504 (inactive); (30 min) -2.31 (inactive).

B38: HC1068 (peptide)
chain: CAWVAAQLAAAGNASASA
Consider B38, for which the “furin cleavage Z-score” value was 0.334 (inactive) (7.5 min), 0.0281 (inactive) (15 min) and 0.213 (inactive) (30 min).

B39: HC395 (peptide)
chain: CAWGPISYANAGNASASA
B39: the “furin cleavage Z-score” value (7.5 min) is -0.888 (inactive), the “furin cleavage Z-score” value (15 min) is 0.0541 (inactive) and the “furin cleavage Z-score” value (30 min) is -0.197 (inactive).

B40: FS-2608 (peptide)
chain: CARSRRNDEEAGNASASA
For B40, the “furin cleavage Z-score” value runs as follows: (7.5 min) 0.562 (inactive); (15 min) 2.36; (30 min) 0.814 (inactive).

B41: FS-3236 (peptide)
chain: CARSRRDREEAGNASASA
As to B41, the “furin cleavage Z-score” value was 4.34 (active) (7.5 min), 4.09 (active) (15 min) and 4.68 (active) (30 min).

B42: FS-3129 (peptide)
chain: CARWGRGFGLAGNASASA
In the case of B42, the “furin cleavage Z-score” value (7.5 min) turned out to be 1.38, the “furin cleavage Z-score” value (15 min) was -3.28 (inactive) and the “furin cleavage Z-score” value (30 min) was determined as 1.13.

B43: FS-2186 (peptide)
chain: CARSRKAKEEAGNASASA
Take B43: the “furin cleavage Z-score” value runs as follows: (7.5 min) 0.169 (inactive); (15 min) -0.905 (inactive); (30 min) -0.373 (inactive).

B44: FS-2461 (peptide)
chain: CARSRRGVSEAGNASASA
As for B44, the “furin cleavage Z-score” value is, setting by setting: (7.5 min) 8.54 (active); (15 min) 8.94 (active); (30 min) 5.25 (active).

B45: FS-2310 (peptide)
chain: CARSRRDFGLAGNASASA
As to B45, the “furin cleavage Z-score” value was 2.52 (7.5 min), 5.69 (active) (15 min) and 4.78 (active) (30 min).

B46: FS-2150 (peptide)
chain: CARIMRDSGLAGNASASA
Consider B46, for which the “furin cleavage Z-score” value is, setting by setting: (7.5 min) -1.41 (inactive); (15 min) 0.545 (inactive); (30 min) 0.804 (inactive).

B47: FS-1999 (peptide)
chain: CARDGRDGRKAGNASASA
For the sequence B47, the “furin cleavage Z-score” value runs as follows: (7.5 min) 1.36; (15 min) -0.614 (inactive); (30 min) -0.387 (inactive).

B48: FS-2460 (peptide)
chain: CARSRKRVSEAGNASASA
As to B48, the “furin cleavage Z-score” value (7.5 min) is 0.0687 (inactive), the “furin cleavage Z-score” value (15 min) is 0.727 (inactive) and the “furin cleavage Z-score” value (30 min) was 0.464 (inactive).

B49: FS-3172 (peptide)
chain: CARSRRDGRKAGNASASA
Turning to B49, the “furin cleavage Z-score” value runs as follows: (7.5 min) 6.47 (active); (15 min) 7.48 (active); (30 min) 6.61 (active).
